The experiment is described as follows: NCI Yeast Anticancer Drug Screen. Data for the mec2-1 strain (AID 157). The settings on record: S. cerevisiae mec2-1 strain, hits give high values. As to the method:
Growth inhibition of yeast strains with defined genetic alterations is measured as a screen for potential anti-cancer activity. Selected strains with alterations in DNA damage repair or cell cycle control were exposed to compounds and growth inhibition was measured relative to vehicle treated controls. The strain used in this assay is mec2-1

The mark [1] stands for this setting: at 5.0 µM (retest, dose inferred, filed as 0.5).
[2] abbreviates: at 50.0 µM (retest, dose inferred, filed as 5.0).

The record followed here is PubChem BioAssay (NCI).

The panel holds about 79,000 compounds, 15% with a hit somewhere; the sample as a whole holds those more often. Unmarked numbers belong to inactive results. Activity calls are given as the source filed them. Cut-off read from the data, not from the text of the source: active = growth inhibition above about 70%; inactive = the rest.

For the compound `CCCCc1ccc(-n2c(C)c(COC(=O)NC)c(COC(=O)NC)c2C)cc1`, the growth inhibition is -28% (at 1.2 µM); -21% (at 3.7 µM); 14% under setting [1]; 24% (at 11.0 µM); 99% (active) (at 33.0 µM); 98% (active) under setting [2]. Further, the growth inhibition is, setting by setting: (at 50.0 µM) 92.6% (active); (at 100.0 µM) 93% (active).
On to `CCCCCCOC(=O)NCCOC(=O)Nc1ccccc1`, for which the growth inhibition is 0% (at 1.2 µM); 3% (at 3.7 µM); -5% under setting [1]; 3% (at 11.0 µM); 5% (at 33.0 µM); 1% under setting [2]. For the same compound, the growth inhibition is 6.15% (at 50.0 µM) and 8% (at 100.0 µM).
On to `CCOC(=O)COc1c(OC)cc(C2C3=C(COC3=O)Oc3cc4c(cc32)OCO4)cc1OC` (stereo not given), for which the growth inhibition is, setting by setting: (at 1.2 µM) -1%; (at 3.7 µM) 0%; under setting [1], -8%; (at 11.0 µM) -2%; (at 33.0 µM) 1%; under setting [2], -4%. The growth inhibition reads like this: (at 50.0 µM) 26.8%; (at 100.0 µM) 17%.
As to `O=C(O)c1cc2ccccc2c2c1C(=O)c1ccccc1-2`, the growth inhibition is, setting by setting: (at 1.2 µM) -9%; (at 3.7 µM) 9%; under setting [1], 25%; (at 11.0 µM) 29%; (at 33.0 µM) 95% (active); under setting [2], 96% (active). Further, the growth inhibition is 91.5% (active) (at 50.0 µM) and 92% (active) (at 100.0 µM).
For `COc1cc(CSc2ccc(O)cc2)cc(O)c1O`, the growth inhibition reads like this: (at 1.2 µM) 4%; (at 3.7 µM) -1%; under setting [1], -14%; (at 11.0 µM) -1%; (at 33.0 µM) -4%; under setting [2], -6%. The growth inhibition was 54.1% (at 50.0 µM) and 0% (at 100.0 µM).
